Assay results: PubChem BioAssay (NCATS)
Values without a mark were called inactive. Inconclusive results are not listed. Entries that show only a call come without a potency. The source made the active and inactive calls. Calls come from the whole dose curve; as a rule, active = well fitted curve in the direction sought with a large enough effect; inconclusive = small, poorly fitted or top-dose-only effect, or another doubt; inactive = no such curve, though single readings can be large; an effect the other way counts as inactive or inconclusive.

How the values were obtained:
[1] = biological target: Glutathione peroxidase 1 (Homo sapiens) (UniProt P07203); assay: Primary qHTS Assay for Inhibitors of Recombinant Selenoprotein Glutathione Peroxidase 1 (GPX1) (AID 1845191); note: nearly all actives have a fitted effect of over 65% in size
Outline: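 GR-coupled assay: compounds preincubated 30 min at room temperature with GPX1, then reaction started with CHP; final 10 nM GPX1, 1 mM GSH, 0.5 mM CHP, 0.5 mM NADPH, 100 nM GR, 0.01% BSA, pH 7.5 Tris buffer. NADPH fluorescence (340/450 nm) read at 0 and 15 min.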

[2] = biological target: Phospholipid hydroperoxide glutathione peroxidase GPX4 (Homo sapiens) (UniProt P36969); assay: Primary qHTS Assay for Inhibitors of Recombinant Selenoprotein Glutathione Peroxidase 4 (GPX4) (AID 1845192); note: nearly all actives have a fitted effect of over 65% in size; for activity change, negative = inhibition: series mostly up to about 50 µM
Outline: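 GR-coupled assay: recombinant GPX4 preincubated 30 min with compound at room temperature; final 200 nM GPX4, 1 mM GSH, 0.5 mM cumene hydroperoxide, 0.5 mM NADPH, 100 nM GR, 0.01% BSA, pH 7.5 Tris. NADPH fluorescence (340/450 nm) read at 0 and 15 min.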

[3] = biological target: Luciferin 4-monooxygenase (Photinus pyralis) (UniProt P08659); assay: Primary firefly luciferase (FLuc) qHTS assay for identification of artifact compounds. (AID 1845220); note: nearly all actives have a fitted effect of over 60% in size; for activity change, negative = inhibition: series mostly up to about 54 µM
Outline: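 D-luciferin and ATP (10 uM each, final) in Tris acetate buffer pH 7.6 were incubated with compounds for 15 min at room temperature. The reaction was started with 10 nM Photinus pyralis luciferase and luminescence read after 5 min. Percent inhibition was fitted to a 4-parameter Hill equation.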

[4] = Primary fluorescence-based thiol-reactive (MSTI) qHTS assay for identification of artifact compounds. (AID 1845221); note: nearly all actives have a fitted effect of over 65% in size; note: potency is the fitted concentration of half-maximal effect;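 for activity change, negative = thiol reactive: series mostly up to about 54 µM; thiol-reactive compounds lower the probe fluorescence signal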
Outline: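 Probe: MSTI 4 uM, PBS pH 7.4, 2% DMSO. Incubation 1 h, RT, light-protected. Readout fluorescence 525/598 nm.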

[5] = test system: Nanoluciferase (engineered Oplophorus gracilirostris luciferase); assay: Primary Nanoluciferase (NLuc) qHTS assay for identification of artifact compounds. (AID 1845222); note: series mostly up to about 54 µM
Outline: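 Diluted conditioned medium from NLuc-expressing S16 cells treated with compounds for 15 min at room temperature, then Nano-Glo substrate added; luminescence read after 5 min. Percent inhibition versus no-enzyme and DMSO controls fitted to 4-parameter Hill equation.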

[6] = Primary redox qHTS assay for identification of artifact compounds. (AID 1845223)
Outline: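 Amplex Red (25 uM) and HRP (250 mU/mL) in HBSS, with compounds for 15 min, then 250 uM DTT for 30 min, room temperature, dark. Fluorescence 525/598 nm read; normalized to DMSO and 10 uM DA3003; Hill fit.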

Chain of Glutathione peroxidase 1 (Homo sapiens) (P07203 whole entry, looked up): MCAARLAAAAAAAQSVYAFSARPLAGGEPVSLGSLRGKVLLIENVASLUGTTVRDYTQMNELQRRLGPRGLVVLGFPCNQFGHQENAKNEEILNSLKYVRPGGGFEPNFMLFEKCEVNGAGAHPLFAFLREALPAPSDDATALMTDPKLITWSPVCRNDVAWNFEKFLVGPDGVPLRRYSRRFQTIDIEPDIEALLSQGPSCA
Chain of Phospholipid hydroperoxide glutathione peroxidase GPX4 (Homo sapiens) (P36969 whole entry, looked up): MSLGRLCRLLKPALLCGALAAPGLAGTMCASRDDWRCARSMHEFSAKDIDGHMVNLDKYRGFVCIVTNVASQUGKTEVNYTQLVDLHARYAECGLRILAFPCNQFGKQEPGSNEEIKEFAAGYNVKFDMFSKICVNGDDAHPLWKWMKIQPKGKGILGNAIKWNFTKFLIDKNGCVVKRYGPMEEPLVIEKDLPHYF

C=CC1C(OC2OC(CO)C(O)C(O)C2O)OC=C(C(=O)OC)C1CC(=O)OCC1C(C)C(O)CC1C(CO)COC(=O)CC1C(C(=O)O)=COC(OC2OC(CO)C(O)C(O)C2O)/C1=C\C (centres undefined)
Potency [1]: inactive | Potency [2]: inactive | activity change, negative = inhibition [3]: -4.67% [at 11.6 µM] | activity change, negative = thiol reactive [4]: 7.86% [at 11.5 µM] | activity, negative = inhibition [5]: -0.732% [at 11.6 µM] | redox activity (% of DA3003) [6]: 14.1% [at 11.5 µM]

C[C@@H]1O[C@@H](O[C@H]2[C@H](O[C@H]3[C@H](O[C@H]4CC[C@@]5(C)C(CC[C@]6(C)C5CC=C5[C@@H]7CC(C)(C)C[C@@H](O)[C@]7(C)CC[C@]56C)[C@@]4(C)CO)O[C@H](C(=O)O)[C@@H](O)[C@@H]3O)OC[C@H](O)[C@@H]2O)[C@H](O)[C@H](O)[C@H]1O (some centres undefined)
Potency [1]: inactive | Potency [2]: inactive | outcome [3]: inactive [at 11.6 µM] | activity change, negative = thiol reactive [4]: 129% [at 11.5 µM] | activity, negative = inhibition [5]: -0.768% [at 11.6 µM] | redox activity (% of DA3003) [6]: 17.9% [at 11.5 µM]

O=C(O)/C=C/c1ccc(O)c(O[C@@H]2O[C@H](CO)[C@@H](O)[C@H](O)[C@H]2O)c1
Potency [1]: inactive | Potency [2]: inactive | Potency [3]: inactive | Potency [4]: 4650 nM (active) | Potency [5]: inactive | Potency [6]: inactive

COC(=O)N(C)c1c(N)nc(-c2nn(Cc3ccccc3F)c3ncccc23)nc1N
Potency [1]: inactive | Potency [2]: inactive | Potency [3]: inactive | Potency [4]: inactive | Potency [5]: inactive | Potency [6]: inactive

CC1(C)CC[C@]2(C(=O)O)CC[C@]3(C)C(=CCC4[C@@]5(C)CC[C@H](O[C@@H]6O[C@H](CO)[C@@H](O)[C@H](O)[C@H]6O[C@@H]6O[C@H](CO)[C@@H](O)[C@H](O)[C@H]6O)[C@@](C)(CO)C5CC[C@]43C)[C@@H]2C1 (some centres undefined)
Potency [1]: inactive | Potency [2]: inactive | Potency [3]: inactive | Potency [4]: inactive | Potency [5]: inactive | Potency [6]: inactive

Cc1cccc(C)c1OCc1cc(C(=O)N2CCC(c3ccncc3)CC2)no1
Potency [1]: inactive | Potency [2]: inactive | Potency [3]: inactive | Potency [4]: inactive | Potency [5]: inactive | Potency [6]: inactive

C=C[C@@H]1[C@H](O[C@@H]2O[C@H](CO)[C@@H](O)[C@H](O)[C@H]2O)OC=C(C(=O)O)[C@H]1CCOC(=O)/C=C/c1ccc(O)c(O)c1
Potency [1]: inactive | Potency [2]: inactive | Potency [3]: inactive | Potency [4]: 1300 nM (active) | Potency [5]: inactive | Potency [6]: inactive

O=C(c1ccc2nccnc2c1)N1CCCCC1
Potency [1]: inactive | Potency [2]: inactive | Potency [3]: inactive | Potency [4]: inactive | Potency [5]: inactive | Potency [6]: inactive

O=C(CN1C(=O)C2(CCCC2)NCC1c1cc(F)cc(F)c1)Nc1ccc2c(c1)CC1(C2)C(=O)Nc2ncccc21 (centres undefined)
Potency [1]: inactive | Potency [2]: inactive | Potency [3]: inactive | Potency [4]: inactive | Potency [5]: inactive | Potency [6]: inactive

CC1OC(O[C@H]2CC[C@@]3(C)C(CC[C@]4(C)C3CC=C3C5CC(C)(C)CC[C@]5(C(=O)OC5OC(CO)C(OC6OC(COC7OCC(O)C(O)C7O)C(O)C(O)C6O)C(O)C5O)CC[C@]34C)C2(C)C)C(O)C(O)C1OC1OCC(OC2OCC(O)C(O)C2O)C(O)C1O (some centres undefined)
activity, negative = inhibition [1]: -21.4% [at 9.52 µM] | activity change, negative = inhibition [2]: -7.3% [at 9.73 µM] | activity change, negative = inhibition [3]: -3.25% [at 11.6 µM] | activity change, negative = thiol reactive [4]: 94.7% [at 11.5 µM] | activity, negative = inhibition [5]: 0% [at 11.6 µM] | redox activity (% of DA3003) [6]: 16.2% [at 11.5 µM]

CC1(C)CC[C@]2(C(=O)O[C@@H]3O[C@H](CO)[C@@H](O)[C@H](O)[C@H]3O)CC[C@]3(C)C(=CCC4[C@@]5(C)C[C@@H](O)[C@H](O)C(C)(C)C5[C@H](O)C[C@]43C)[C@@H]2[C@@H]1O (some centres undefined)
Potency [1]: inactive | Potency [2]: inactive | Potency [3]: inactive | Potency [4]: inactive | Potency [5]: inactive | Potency [6]: inactive

CC1CC(O)C2(OC1=O)OC1C(O)C3C4CCC5CC(OC6OC(CO)C(O)C(O)C6OC6OC(C)C(O)C(O)C6O)CCC5(C)C4CCC3(C)C1C2C (centres undefined)
Potency [1]: inactive | Potency [2]: inactive | Potency [3]: inactive | Potency [4]: inactive | Potency [5]: inactive | Potency [6]: inactive

CC1(C)CC[C@]2(C(=O)O[C@@H]3O[C@H](CO)[C@@H](O)[C@H](O)[C@H]3O)CC[C@]3(C)C(=CCC4[C@@]5(C)CC[C@H](O[C@@H]6O[C@H](C(=O)O)[C@@H](O)[C@H](O)[C@H]6O)[C@@](C)(CO)C5CC[C@]43C)C2C1 (some centres undefined)
Potency [1]: inactive | Potency [2]: inactive | activity change, negative = inhibition [3]: -3.91% [at 11.6 µM] | activity change, negative = thiol reactive [4]: 129% [at 11.5 µM] | activity, negative = inhibition [5]: -2.6% [at 11.6 µM] | redox activity (% of DA3003) [6]: 15.6% [at 11.5 µM]

CC(=O)OC1C(O)C2C(C)C3=CC(=O)OC3(O)CC2C2(C)CCCC(C)(CO)C12 (centres undefined)
Potency [1]: inactive | Potency [2]: inactive | Potency [3]: inactive | Potency [4]: inactive | Potency [5]: inactive | Potency [6]: inactive

Cc1c[nH]c2nccc(Oc3c(F)cc(Nc4cc(Cl)nc(N)n4)cc3F)c12
Potency [1]: inactive | Potency [2]: inactive | Potency [3]: inactive | Potency [4]: inactive | Potency [5]: inactive | Potency [6]: inactive

CC(C)c1nnc(-c2ccc(-c3ccccc3)nc2)n1-c1cccc2nonc12
Potency [1]: inactive | Potency [2]: inactive | Potency [3]: inactive | Potency [4]: inactive | Potency [5]: inactive | Potency [6]: inactive

COC(=O)C1=CO[C@@H](O)C2C(CO)=CCC12 (some centres undefined)
Potency [1]: inactive | Potency [2]: inactive | Potency [3]: inactive | Potency [4]: inactive | Potency [5]: inactive | Potency [6]: inactive

CC(C)CNCc1ccc(-c2ccccc2S(=O)(=O)N2CCCC2)cc1
Potency [1]: inactive | Potency [2]: inactive | Potency [3]: inactive | Potency [4]: inactive | Potency [5]: inactive | Potency [6]: inactive

C=C1C(=O)O[C@H](CCC)[C@H]1C(=O)O
Potency [1]: inactive | Potency [2]: inactive | Potency [3]: inactive | Potency [4]: inactive | Potency [5]: inactive | Potency [6]: inactive
